This passage reports Potency results from PubChem BioAssay (NCATS).

Results filed as inconclusive are left out. Where a call stands in place of a potency, no number is given. Activity calls are given as the source filed them. The call rests on the fitted dose curve; in most records, active means well fitted cell-killing curve with a large enough effect; inconclusive means small, poorly fitted or top-dose-only effect, or effect the other way; inactive means no such curve, though single readings can be large or run the other way.
Potency means the concentration at half of the fitted maximal effect.

This assay is described as follows: qHTS of pediatric cancer cell lines to identify multiple opportunities for drug repurposing: Confirmatory screen for NB-EBc1 cells (AID 1347115).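 Further: cells exposed to compound for 48 h before the viability read; nearly all actives have a fitted effect of over 45% in size.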 The conditions noted are these: NB-EBc1 neuroblastoma cells, viability (cytotoxicity); series mostly up to 45.9 µM. An excerpt:
Drug repurposing or repositioning has been offered as a strategy for drug development in oncology programs. This approach has special potential for childhood cancers and other rare or orphan diseases, where the expected return on new drug development has been a disincentive to pharmaceuticals.
In this project we exploit the poly-pharmacology of drugs to discover new indications via phenotypic screening of a panel of 19 well-characterized cell lines derived from solid tumors seen in children and adolescents. The goal is to identify approved drugs with previously unrecognized anticancer properties that has the potential to reveal new mechanisms and biological processes involved in carcinogenesis or drug resistance. We employed a titration-based paradigm (quantitative high-throughput screening or qHTS), where all compounds were tested at multiple concentrations for their effect on cell viability. Concentration-response curves (CRCs) were derived directly from the primary screen, and both potency and efficacy values were used to identify compounds with robust bioactivity profiles. We screened the NIH Chemical Genomics Center (NCGC) Pharmaceutical Collection (NPC) and Mechanism Interrogation Plate (MIPE) small molecule collections of approved and investigational compounds against these cell lines; and measured metabolically active cells after 48 hours of compound treatment as a proxy for cell viability.
Assay Submitter: Nathalia J. Martinez, National Center for Advancing Translational Sciences, National Institutes of Health, Rockville, MD, USA; email: natalia.martinez@nih.gov
[1] Shen, M et al. Quantitative high-throughput phenotypic screening of pediatric cancer cell lines identifies multiple opportunities for drug repurposing. Oncotarget 2017 Dec 19;9(4):4758-4772. PMID 29435139.
The cells were obtained from University of North Carolina (UNC), Pediatric Preclinical Testing Program (PPT), and Coriell Institute (CI).
qHTS cell viability assay:
Cells were assayed in growth media at a density of 500-1,000 cells/well. Five microliters of cells were dispensed into 1,536-well, white, solid-bottom, TC-treated plates (Greiner Bio One) using a multidrop dispenser and incubated at 37 degrees C, 5% CO2, under a humidified atmosphere for 5 hours. Twenty-three nanoliters of compounds and controls (neutral control DMSO or positive control bortezomib at final concentration of 2.3 µM) were subsequently transferred by Kalypsys pintool. For primary screens, the MIPE collection was tested at 11-point dilutions (final concentrations range from 0.78 nM to 46 µM) and the NPC collection at 8-point dilutions (final concentrations range from 0.59 nM to 46 µM). Compounds tested in follow-up screens were assayed at 11-point dilutions. Cells were incubated for 48 hours, followed by addition of 3 µL of CellTiter-Glo (Promega). After a 15 min incubation at room temperature, samples were analyzed for luminescence intensity using a ViewLux High-throughput CCD imager equipped with clear filters.
In the case of `C=CC(=O)Nc1cccc(Sc2nc(Nc3ccc(N4CCN(C)CC4)cc3)ncc2Cl)c1`, the Potency was 18.5 µM (active).
The result for `Cc1nn(Cc2ccccc2Cl)c(C)c1CN(C)CC(O)COc1ccc(Cl)cc1` (stereo not given) reads “inactive”.
With `CC1(C)CC(=O)c2c(C(F)(F)F)nn(-c3ccc(C(N)=O)c(NC4CCC(O)CC4)c3)c2C1` (stereo not given) the figure was 0.261 µM (active).
Regarding `CN(C)CC[C@H](CSc1ccccc1)Nc1ccc(S(=O)(=O)NC(=O)c2ccc(N3CCN(Cc4ccccc4-c4ccc(Cl)cc4)CC3)cc2)cc1[N+](=O)[O-]`, the Potency is 8.27 µM (active).
With `Nc1ccn([C@@H]2O[C@H](CO)[C@@H](O)[C@H]2O)c(=O)n1` the figure was 3.29 µM (active); with `CC(C)C[C@@H](C(=O)N[C@H](C(=O)OC1CCCC1)c1ccccc1)[C@H](O)C(=O)NO`, “inactive”; with `OCCn1cc(-c2ccc3c(c2)CCC3=NO)c(-c2ccncc2)n1`, “inactive”.
Turning to `Cc1c(C(=O)Nc2ccc(N3C[C@@H](C)O[C@@H](C)C3)nc2)cccc1-c1ccc(OC(F)(F)F)cc1`, the Potency entry was “inactive”.
As to `Nc1ccc(-c2ccc3ncc4ccc(=O)n(-c5cccc(C(F)(F)F)c5)c4c3c2)cn1`, the Potency was 0.293 µM (active).
With `CN[C@@H]1CN(c2ccc3c(=O)c(C(=O)O)cn(-c4nccs4)c3n2)C[C@@H]1OC` the figure was 0.811 µM (active); with `C[C@@]1(C(=O)Nc2ccc(F)nc2)CCCN1c1nc(Nc2cc(C3CC3)[nH]n2)c2cccn2n1`, 1.47 µM (active).
In the case of `CC1CNc2c(cccc2S(=O)(=O)N[C@@H](CCCN=C(N)N)C(=O)N2CC[C@@H](C)C[C@@H]2C(=O)O)C1` (stereo not given in full), the Potency entry was “inactive”.
On to `CCC[C@H](Nc1nc(-c2ccc(NC(=O)NCC)c(OC)c2)ncc1C)c1cccnc1`, for which the Potency was 0.329 µM (active).
For the compound `C[C@@H]1C[C@H]2[C@@H]3CCC4=CC(=O)C=C[C@]4(C)[C@@]3(F)[C@@H](O)C[C@]2(C)[C@@]1(O)C(=O)CO`, the Potency entry is “inactive”.
The result for `CC(C)CN(C[C@@H](O)[C@H](Cc1ccccc1)NC(=O)O[C@H]1CO[C@H]2OCC[C@H]21)S(=O)(=O)c1ccc(N)cc1` reads “inactive”; that for `CC1=C(CC(=O)O)c2cc(F)ccc2C1=Cc1ccc(S(C)=O)cc1` (stereo not given), “inactive”.
Consider `NC(N)=Nc1nc(CSCCC(N)=NS(N)(=O)=O)cs1`, for which the Potency entry was “inactive”.
For `COc1cc(CNC(=O)CCCCC=CC(C)C)ccc1O`, the Potency entry is “inactive”.
On to `COC1CCC(C(=O)c2ccc3nc4c(cc3c2)CCCO4)CC1` (stereo not given), for which the Potency result is “inactive”.
In the case of `CC1(COc2ccc3c(c2)ncn3-c2ccc3cccc(N4CCC(N)CC4)c3n2)COC1`, the Potency entry was “inactive”.
With `C[C@@H]1[C@H](O)[C@@H](C)C=CC=CC=CC=CC=CC=CC=C[C@H](O[C@@H]2O[C@H](C)[C@H](O)[C@H](N)[C@@H]2O)C[C@@H]2O[C@](O)(C[C@@H](O)C[C@@H](O)[C@H](O)CC[C@@H](O)C[C@@H](O)CC(=O)O[C@H]1C)C[C@H](O)[C@@H]2C(=O)O` the entry was “inactive”.
With `COc1cc2ncnc(Nc3cc(Br)c(O)c(Br)c3)c2cc1OC` the entry was “inactive”; with `O=c1[nH]nc(OCCCc2ccc(Cl)cc2)c(NCc2cccnc2)c1Br`, 13.1 µM (active); with `CCC(=O)N1CCN(c2ccc(-n3c(=O)ccc4cnc5ccc(-c6cnc7ccccc7c6)cc5c43)cc2C(F)(F)F)CC1`, “inactive”.
`COc1cc([C@@H]2c3cc4c(cc3[C@@H](O[C@@H]3O[C@@H]5CO[C@@H](C)O[C@@H]5[C@H](O)[C@@H]3O)[C@H]3COC(=O)[C@H]23)OCO4)cc(OC)c1O`: the Potency is 1.47 µM (active).
As to `Cc1ccc(S(=O)(=O)Nc2nc3ccccc3nc2Nc2ccc3nsnc3c2)cc1`, the Potency result was “inactive”.
For the compound `CN1CCN(c2ncc(-c3cc(Cl)cc(Cl)c3Cl)c(N)n2)CC1`, the Potency entry was “inactive”.
Take `CO[C@H]1/C=C\O[C@@]2(C)Oc3c(C)c(O)c4c(O)c(c5c(nc6cc(C)ccn65)c4c3C2=O)NC(=O)C(C)=CC=C[C@H](C)[C@H](O)[C@@H](C)[C@@H](O)[C@@H](C)[C@H](OC(C)=O)[C@H]1C`: the Potency result was “inactive”.
The result for `FC(F)(F)c1ccc(C=Cc2nc(COc3ccc(CCCCn4ccnn4)cc3)co2)cc1` reads 0.369 µM (active).
The result for `CC1C(=O)OC2C(O)C34C5CC(C(C)(C)C)C36C(OC(=O)C6O)OC4(C(=O)O5)C12O` (stereo not given) reads “inactive”; that for `CCC[C@H](N[C@@H](C)C(=O)N1[C@@H]2CCCC[C@H]2C[C@H]1C(=O)O)C(=O)OCC`, “inactive”; that for `O=C1NC(=O)C(c2cnc3ccccn23)=C1c1cn2c3c(cccc13)CN(C(=O)N1CCOCC1)CC2`, 2.93 µM (active).
With `CSc1cccc(Nc2ncc3cc(-c4c(Cl)cccc4Cl)c(=O)n(C)c3n2)c1` the figure was 2.08 µM (active).
Take `Cc1cnc(-c2cc(N3CCN(C(=O)CCS(C)(=O)=O)CC3)ncc2Cl)c(C)c1`: the Potency entry was “inactive”.
With `CCNC(=O)c1noc(-c2cc(C(C)C)c(O)cc2O)c1-c1ccc(CN2CCOCC2)cc1` the figure was 0.293 µM (active).
The result for `O=C1Nc2ccc(I)cc2C1=Cc1cc(Br)c(O)c(Br)c1` reads “inactive”.
With `CN(C)CCN(C)C(=O)c1ccc(NC(=O)Nc2ccc(-c3nc(N4CCOCC4)c4ccn(CC(F)(F)F)c4n3)cc2)cc1` the entry was “inactive”; with `CCCC1OC2C[C@@H]3[C@H]4CCC5=CC(=O)C=C[C@]5(C)[C@H]4C(O)C[C@]3(C)[C@]2(C(=O)CO)O1` (stereo not given in full), “inactive”.
For `CCCCn1c(=O)n(Cc2ccccc2F)c(=O)c2[nH]c(Cc3ccc(NC(C)=O)cc3)nc21`, the Potency result is “inactive”.
Consider `Cc1ccc2c(c1)C(=O)[C@]1(O)CCN(c3ccccc3)C1=N2`, for which the Potency result is “inactive”.
